Screens deposited in PubChem BioAssay by several laboratories.
Only some compounds are listed: those with a hit (about 4.1% of all), similar ones and a draw of the others.
DAX1 inh-1: DAX1 (NR0B1) inhibitors, primary screen, cell-based, HEK293, Gal4-DAX1, luciferase luminescence. HEK293 Gal4-DAX1 luciferase reporter. Nuclear receptor subfamily 0 group B member 1 (Homo sapiens), P51843. inhibition, % at 6.75 µM. hit rate 0.99% among 340,000. AID 504766, 2011;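 active = inhibition above the mean over all tested compounds plus 3 SD, cut at about 4.2% in these data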;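 note: inhibition shows as a rise in luminescence from relieved DAX1 repression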
Target sequence (P51843 207-470 limits assumed): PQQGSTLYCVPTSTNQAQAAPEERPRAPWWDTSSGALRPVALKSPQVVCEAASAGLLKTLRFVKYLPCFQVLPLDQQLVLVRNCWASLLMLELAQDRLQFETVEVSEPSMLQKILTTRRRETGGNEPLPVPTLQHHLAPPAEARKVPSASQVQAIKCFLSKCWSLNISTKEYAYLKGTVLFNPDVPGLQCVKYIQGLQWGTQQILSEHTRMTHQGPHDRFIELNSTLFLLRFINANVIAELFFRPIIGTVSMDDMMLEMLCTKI
ssDAF-12 act: S. stercoralis DAF-12 nuclear receptor activators, primary screen, cell-based, luminescence, HEK293, GRIP1 co-expression, lit1-tk-luc | hit rate 1% among 370,000 | Nuclear hormone receptor DAF-12 (Strongyloides stercoralis) | activation, % at 6.8 µM | AID 652126, 2013 | HEK293 ssDAF-12/GRIP1 lit1-tk-luc reporter; % of 3 µM dafachronic acid response;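 active = activation above the mean over all tested compounds plus 3 SD, cut at about 0.9% in these data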
hgDAF-12 ag: H. glycines DAF-12 receptor agonists, primary screen, cell-based, luminescence, HEK293, GAL4 fusion, UAS-luciferase; activation, % at 6.8 µM; Nuclear hormone receptor DAF-12 (Heterodera glycines), GAL4 fusion; HEK293 GAL4-hgDAF12 UAS-luciferase reporter, agonist luminescence; normalized to butyrate control; hit rate 1.8% among 370,000;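 active = activation above a cutoff set at the mean of all screened compounds plus 3 SD, cut at about 10% in these data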
DAX1 inh-2: DAX1 (NR0B1) inhibitors on StAR promoter, primary screen, cell-based, luminescence, SF-1 (NR5A1), full-length DAX-1 | hit rate 1.1% among 370,000 | AID 652010, 2013 | inhibition, % at 6.8 µM | HEK293T StAR-luciferase reporter, SF-1/DAX-1 repression relief;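 active = inhibition above the mean over all tested compounds plus 3 SD, cut at about 3.6% in these data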;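 note: higher inhibition means more luminescence from relief of DAX-1 repression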
PolyA inhibitor: polyadenylation inhibitors in yeast reporter cells, primary screen, luminescence, S. cerevisiae | S. cerevisiae SKY197-pL101 polyadenylation reporter, beta-gal luminescence; efflux-impaired pdr1/pdr3 knockout yeast; score 100 = 6 SD above DMSO | activity score, % at 12 µM | hit rate 0.02% among 300,000;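 active = lowest replicate activity score at least 50, where 100 means six control SD above control mean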;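 note: yeast exposed to compound for 9 h at 30 °C; higher score means more reporter readthrough which indicates perturbed polyadenylation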
hcDAF-12 act: H. contortus DAF-12 nuclear receptor activators, primary screen, cell-based, luminescence, HEK293, lit1-tk-luc reporter. HEK293 hcDAF-12 lit1-tk-luc reporter; 0% DMSO, 100% Δ7-dafachronic acid. activation, % at 6.8 µM. hit rate 1.4% among 370,000. AID 652067, 2013;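 active = activation above the mean of all tested compounds plus 3 SD, cut at about 5.5% in these data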
LXRb hcDAF ctr: LXR agonists, Gal4 luciferase reporter, confirmation, counter-screen for hcDAF-12 agonist project, cell-based, luminescence, HEK293, H. contortus campaign | HEK293 Gal4-LXR tk-luc reporter, 24 h; normalized: DMSO 0%, positive control 100% | shares compounds with hcDAF-12 act | activation, % at 6.8 µM | 3,400 tested, under 10 active;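 active = mean percent activation of the reporter above a cutoff set as the average over tested compounds plus their standard deviation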
hcDAF12 conf: H. contortus DAF-12 receptor agonists, confirmation, cell-based, luminescence, HEK293, lit1-tk-luc, triplicate; shares compounds with hcDAF-12 act; HEK293 hcDAF-12 lit1-tk-luc reporter; % of Δ7-dafachronic acid response; activation, % at 6.8 µM; hit rate 61% among 3,400; AID 743032, 2013;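 active = mean activation across triplicate tests above the threshold derived from the earlier primary screen, cut at about 5.5% in these data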
A number is an active result; – = inactive; · = no result shown.

SMILES | DAX1 inh-1 | ssDAF-12 act | hgDAF-12 ag | DAX1 inh-2 | PolyA inhibitor | hcDAF-12 act | LXRb hcDAF ctr | hcDAF12 conf
OCC1CCCN(C(=S)Nc2ccc(OC(F)F)cc2)C1 (centres undefined) | – | – | – | – | – | 11 | – | –
O=C(Nc1nc2ccccc2s1)c1c(F)cccc1Cl | – | – | – | – | – | – | · | ·
Cc1cc(-c2ccc(Cl)cc2)n2nc(C)cc2n1 | – | – | – | – | – | – | · | ·
Cc1nn(-c2cccc(C(F)(F)F)c2)c(Cl)c1/C=N/Nc1cccc(C(=O)O)c1 | – | – | 13 | 3.7 | – | 10 | – | 9.5
CC(C)(C)c1ccc(S(=O)(=O)NCC2CCN(C(=O)C(=O)c3cccs3)CC2)cc1 | · | – | – | – | · | – | · | ·
O=C(N/N=C\c1cn(-c2ccccc2)nc1-c1ccccc1)c1ccc(Br)o1 | – | – | – | – | – | 9.4 | – | –
COc1ccc(NC(=O)CSc2ccccn2)cc1 | – | – | – | – | – | – | · | ·
CCOC(=O)c1ccc2c(c1)NCc1cccc(OC)c1O2 | – | 1.1 | 13.0 | – | – | 6.6 | – | 7.9
Cc1ccc(C(=O)N(C)[C@H]2C[C@H]3c4[nH]c5c(-c6cccc(C)c6)cccc5c4CCN3C[C@H]2[C@H](C)O)cc1 | · | – | – | – | · | – | · | ·
CCC(=O)OCCCN1CCC2(CCC(c3ccccc3)CC2)C1=O (centres undefined) | · | – | – | – | · | – | · | ·
COc1cccc(OCc2ccc(Cl)cc2)c1C#N | 4.8 | 1.7 | 12 | – | – | 8.4 | – | 7.3
CC(C)(C)c1ccc(/C=C/C(=O)NC2=NCCS2)cc1 | – | – | – | – | – | 6.6 | – | 5.7
O=[N+]([O-])c1ccccc1/C=N/Nc1nccnc1Cl | – | – | – | – | – | – | · | ·
Cc1ccc(C2NC(=O)c3c(sc(C)c3C)N2)c(O)c1 (centres undefined) | – | 1.0 | – | – | – | 9.0 | – | 8.4
O=C(Nc1nnc(SCC(=O)N2CCCc3ccccc32)s1)c1ccccc1 | – | – | – | – | – | 8.0 | – | –
CCN(CC)C(=O)[C@H]1C[C@@H]2[C@H](C[C@@H](c3ccccc3)[C@H]1C)N(c1ccc(F)cc1)C(=O)N2CCCOc1ccccc1 | · | – | – | – | · | – | · | ·
O=C(NNc1cc(Br)c(O)c(Br)c1)c1ccccc1 | – | – | – | – | – | – | · | ·
CCCc1nc2oc3ccccc3c(=O)c2c(=O)n1-c1ccc(C)cc1 | · | 1.9 | – | – | – | 11 | – | 12
CCc1ccc(Cn2ncc3c(C(=O)O)cc(C)nc32)cc1 | – | – | – | – | · | – | · | ·
O=C(CSc1ccc(-c2ccccn2)nn1)N1CCCC1 | – | – | – | – | – | – | · | ·
COc1cccc2cc(-c3nc(-c4cccs4)cs3)c(=O)oc12 | – | – | – | – | – | – | · | ·
O=C(c1cc2cc(F)ccc2[nH]1)N1CCc2ccccc21 | 5.0 | 1.9 | 13 | – | – | 16 | – | 9.2
Cc1[nH]n(-c2ccccc2)c(=O)c1N=Nc1ccc(C(=O)O)cc1 | – | – | – | – | – | – | · | ·
Cc1ccccc1N=C1NN=C(c2ccccc2F)CS1 | – | – | 13 | – | – | 9.4 | – | 11
Clc1ccccc1-c1cc2nc(NCCCn3ccnc3)ccn2n1 | · | – | – | – | · | 7.2 | – | –
